Among all 2,300 compounds or so, about 330 (14%) showed activity. A selection follows. A number with no mark means an inactive call.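 Rule for the calls: active = median modified Z-score above 1.96; inactive = 1.96 or below.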
test system: HepG2 Srxn1-GFP reporter cells (+30 nM CDDO-Me); test: Srxn1-GFP intensity median modified Z-score relative to plate median; higher = stronger NRF2 / oxidative stress reporter activation, active = hit call of the paper; settings: 10 µM; exposure time: 24h
Procedure, shortened: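 HepG2 Srxn1-GFP BAC reporter cells were seeded at 20,000 per well in 96-well plates and co-exposed for 24 h to compound at 10 μM and an NRF2 activator at 30 nM, with DMSO at ≤0.1%, in three replicate plates. Cells were fixed with formaldehyde, stained with Hoechst and imaged by confocal microscopy, and cytoplasmic GFP was measured per cell, with images holding under 100 cells discarded. The reported value is the median over replicates of each plate's modified Z-score of GFP intensity. For this score, scaling used 1.4826 × median absolute deviation.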

| Structure (SMILES) | Srxn1-GFP intensity median modified Z-score |
| --- | --- |
| Oc1cccc2[nH]ccc12 [euspeclibcmpd2031] | -0.358 |
| O=c1[nH]c(=O)n([C@H]2C[C@H](O)C(CO)O2)cc1I (some centres not stated) [euspeclibcmpd2208] | 0 |
| CCCc1cc(C(N)=S)ccn1 [euspeclibcmpd1165] | -0.267 |
| O=C(C=Cc1ccc(O)c(O)c1)O[C@@H]1C[C@](O)(C(=O)O)C[C@@H](O)[C@H]1O [euspeclibcmpd1682] | 1.16 |
| O=C1OCCN1/N=C/c1ccc([N+](=O)[O-])o1 [euspeclibcmpd134] | 2.95 (active) |
| COc1ccc(-c2cc(=O)c3c(OC)c(OC)c(OC)c(OC)c3o2)cc1 [euspeclibcmpd1464] | 6.78 (active) |
| O=C(O)c1cc(O)c(=O)c2c(O)c(O)c(O)cc2c1 [euspeclibcmpd1713] | -0.567 |
| COC(=O)NN=Cc1c[n+]([O-])c2ccccc2[n+]1[O-] [euspeclibcmpd737] | 0.066 |
| Cc1ccc(C)c(N2C(=O)c3ccc(C(=O)OCC(=O)N4CCc5ccccc54)cc3C2=O)c1 | 1.06 |
| COC(=O)C1CCN(C(=O)C(OC(=O)C2CCC(=O)NC2)C(C)C)CC1 (configuration not stated) | 0.378 |
| O=C(C(=O)c1ccccc1)c1ccccc1 | 1.75 |
| CC(C)c1ccc2c(c1)CCC1C(C)(C(N)=O)CCCC21C (configuration not stated) [euspeclibcmpd1367] | 15.1 (active) |
| CCCC(NC(C)C(=O)N1C(C(=O)O)C[C@@H]2CCCC[C@@H]21)C(=O)OCC (some centres not stated) [euspeclibcmpd721] | -0.404 |
| CC(=O)O[C@@H]1CC2C(C)(C)C(=O)C3OC3[C@]2(C)C2CC[C@@]3(C)[C@H](c4ccoc4)OC(=O)C4OC43[C@@]21C (some centres not stated) [euspeclibcmpd1644] | 5.41 (active) |
| N=c1[nH]cnc2c1ncn2C1O[C@H](COP(=O)(O)O)[C@@H](O)[C@H]1O (some centres not stated) [euspeclibcmpd330] | -0.321 |
| CCS(=O)(=O)N1CCCC(C(=O)NCCCN(C)OC)C1 (configuration not stated) | 0.974 |
| CC(=O)O[C@H]1CC[C@]2(C)C3CC[C@@]4(C)C(CC5O[C@@]6(CCC(C)CO6)[C@@H](C)C54)C3CC[C@@H]2C1 (some centres not stated) [euspeclibcmpd1531] | -0.369 |
| C[C@@H]1CCC2[C@](C)(CO)[C@@H](O)CC[C@]2(C)[C@@]12CC[C@@](CO)(CCO)O2 (stereo partly drawn) [euspeclibcmpd1570] | -0.216 |
| O=C(O)CCc1nc2ccccc2[nH]1 [euspeclibcmpd1271] | -0.404 |
| CC(=O)OCC(=O)[C@@]1(O)CC[C@H]2[C@@H]3CCC4=CC(=O)CC[C@]4(C)[C@H]3C(=O)C[C@]21C | 0.314 |
| CN1C(C(=O)N=c2cccc[nH]2)C(=O)c2sccc2S1(=O)=O (configuration not stated) [euspeclibcmpd536] | -0.404 |
| O=C(OCC(O)CO)c1ccccc1N=c1cc[nH]c2cc(Cl)ccc12 (configuration not stated) [euspeclibcmpd1054] | 4.38 (active) |
| CC(=O)S[C@@H]1C=C2CC(=O)CC[C@]2(C)[C@H]2CC[C@@]3(C)[C@@H](CC[C@@]34CCC(=O)O4)C12 (some centres not stated) [euspeclibcmpd269] | -0.784 |
| CC1=C(CC(=O)O)c2cc(F)ccc2C1=Cc1ccc([S+](C)[O-])cc1 (configuration not stated) [euspeclibcmpd284] | -0.29 |

| Structure (SMILES) | Srxn1-GFP intensity median modified Z-score |
| --- | --- |
| CO[C@@]1(NC(=O)CSCC#N)C(=O)N2C(C(=O)O)=C(CSc3nnnn3C)CSC21 (some centres not stated) [euspeclibcmpd2252] | 1.04 |
| O=C(O)/C=C/C=C/c1ccccc1 [euspeclibcmpd1620] | -0.147 |
| Cc1cc(=O)cc(O)o1 [euspeclibcmpd1585] | 0.226 |
| Oc1c(C2=CC[C@@H](c3ccc(Cl)cc3)CC2)c(O)c2ccccc2c1O [euspeclibcmpd664] | 37.9 (active) |
| CCNC1CN(CCCOC)S(=O)(=O)c2sc(S(N)(=O)=O)cc21 (configuration not stated) [euspeclibcmpd1945] | -0.371 |
| COC=C1CS[C@@H]2C(=NC(=O)C(NOC)c3csc(=N)[nH]3)C(=O)N2C1C(=O)OC(C)OC(=O)OC(C)C (some centres not stated) [euspeclibcmpd832] | -0.299 |
| CC(=O)OC1CCC2(C)C(=CCC3C2CCC2(C)C(C(=O)O)CCC32)C1 (configuration not stated) | 0.226 |
| CCN(CC)CCOc1ccc2c(c1)C(=O)c1cc(OCCN(CC)CC)ccc1-2 [euspeclibcmpd940] | 5.93 (active) |
| CN1CCC[C@H]1c1cccnc1 [euspeclibcmpd957] | 8.21 (active) |
| NCCc1ccc(O)c(O)c1 [euspeclibcmpd2150] | -1.01 |
| NC[C@H]1O[C@H](OC2[C@@H](N)C[C@@H](N)[C@H](O[C@H]3O[C@H](CO)[C@@H](O)[C@H](N)[C@H]3O)[C@H]2O)[C@H](O)[C@@H](O)[C@@H]1O (some centres not stated) [euspeclibcmpd168] | -0.199 |
| NC[C@H]1O[C@H](O[C@H]2C(O[C@@H]3O[C@H](CO)[C@@H](O)[C@H]3O)[C@@H](O)[C@H](N)C[C@@H]2N)[C@H](N)[C@@H](O)[C@@H]1O (some centres not stated) [euspeclibcmpd1069] | -0.384 |
| COC1=CC(=O)C=C(OC)C1=O [euspeclibcmpd2007] | 0.392 |
| O=C(OC[C@H]1O[C@H](OC(=O)c2cc(O)c(O)c(OC(=O)c3cc(O)c(O)c(O)c3)c2)[C@H](OC(=O)c2cc(O)c(O)c(OC(=O)c3cc(O)c(O)c(O)c3)c2)[C@@H](OC(=O)c2cc(O)c(O)c(OC(=O)c3cc(O)c(O)c(O)c3)c2)[C@@H]1OC(=O)c1cc(O)c(O)c(OC(=O)c2cc(O)c(O)c(O)c2)c1)c1cc(O)c(O)c(OC(=O)c2cc(O)c(O)c(O)c2)c1 [euspeclibcmpd649] | 8.09 (active) |
| O=c1ccc2ccc(O)cc2o1 [euspeclibcmpd1541] | -0.459 |
| CCCCCN=C(N)NN=Cc1c[nH]c2ccc(OC)cc12 [euspeclibcmpd723] | -0.285 |
| Cc1ccc(N2CC(C(=O)NCCCn3ccnc3)CC2=O)c(F)c1 (configuration not stated) | 1.07 |
| COc1c(O)cc(O)cc1O [euspeclibcmpd1393] | -0.431 |
| NCCc1ccc(O)c(O)c1 [euspeclibcmpd2286] | 9.36 (active) |
| O=c1c(-c2cc(O)c(O)c(O)c2)coc2cc(O)c(O)c(O)c12 [euspeclibcmpd1958] | -0.398 |
| CC(=O)OCC(COC(C)=O)OC(C)=O [euspeclibcmpd301] | 0.397 |
| O=C(O)c1cc(-c2ccccc2)nc2cc(Br)ccc12 | 1.37 |
| CSCCC(NC(=O)[C@H](Cc1c[nH]c2ccccc12)NC(=O)CCNC(=O)OC(C)(C)C)C(=O)N[C@@H](CC(=O)O)C(=O)N[C@@H](Cc1ccccc1)C(N)=O (some centres not stated) [euspeclibcmpd918] | -0.345 |
